This note sets out measurements from PubChem BioAssay (NCI).

Several values for one entry are separate records, joined by “and”; a condition that tells them apart may be missing. Equal values may be shown once. The panel holds about 83,000 compounds, 20% with a hit somewhere; the sample as a whole holds those more often.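 Single-concentration screen, 48 h exposure, 96-well plates. Endpoint: percent growth. Below 10 = active.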 Unmarked numbers belong to inactive results. Activity calls are given as the source filed them.

What all share (assay): NCI-60 one-dose screen, 48 h (100 = growth as untreated, 0 = no growth, -100 = all killed)
The test system of one test is SK-MEL-2 melanoma. Particulars: 10 µM unless noted.
Another test deals with EKVX NSCLC. As to conditions: 10 µM unless noted.
The test system of a further test is SN12C renal. As to conditions: 10 µM unless noted.
The next test concerns UO-31 renal. As to conditions: 10 µM unless noted.
The next test relates to TK-10 renal.
The next test concerns ACHN renal. Particulars: 10 µM unless noted.
The test system of another test is CAKI-1 renal. Particulars: 10 µM unless noted.
A further test concerns A498 renal. Particulars: 10 µM unless noted.
The test system of a further test is CCRF-CEM leukemia. As to conditions: 10 µM unless noted.
The subject of a further test is MOLT-4 leukemia. Particulars: 10 µM unless noted.
The subject of a further test is SR leukemia. Particulars: 10 µM unless noted.
The test system of the next test is RPMI-8226 leukemia. As to conditions: 10 µM unless noted.
The next test deals with OVCAR-8 ovarian. Particulars: 10 µM unless noted.
A further test deals with OVCAR-5 ovarian. Particulars: 10 µM unless noted.
A further test relates to OVCAR-4 ovarian. Particulars: 10 µM unless noted.
A further test concerns SK-OV-3 ovarian. Particulars: 10 µM unless noted.
Another test deals with IGROV1 ovarian. As to conditions: 10 µM unless noted.
In another test the test system is OVCAR-3 ovarian. As to conditions: 10 µM unless noted.
The subject of another test is HS 578T breast. As to conditions: 10 µM unless noted.
The next test deals with NCI/ADR-RES ovarian. Particulars: 10 µM unless noted.

For `N#Cc1ccc(OC(=O)Nc2c(Cl)cc(Cl)cc2Cl)cc1`, the growth is 118% in the test on SK-MEL-2 melanoma; 107% with EKVX NSCLC; 98.2% in the test on SN12C renal; 83.1% with UO-31 renal; 104% in the test with TK-10 renal (10 µM unless noted); 104% in the test with ACHN renal. Also, the growth in the test on CAKI-1 renal is 89.7%; in the test on A498 renal, 125%; with CCRF-CEM leukemia, 99.3%; in the test with MOLT-4 leukemia, 111%; with SR leukemia, 101%; with RPMI-8226 leukemia it was 107%. Also, the growth with OVCAR-8 ovarian is 105%; with OVCAR-5 ovarian it was 103%; in the test with OVCAR-4 ovarian, 109%; with SK-OV-3 ovarian, 99.7%; in the test with IGROV1 ovarian, 98.7%; with OVCAR-3 ovarian, 112%. Moreover, the figures for the growth in the test on HS 578T breast and in the test with NCI/ADR-RES ovarian were 106% and 111%, respectively.
As to `C=CC(C)(C)n1cc(C2=C(O)C(=O)C(c3cn(C(C)(C)C=C)c4ccccc34)=C(O)C2=O)c2ccccc21`, the growth is 95.9% with SK-MEL-2 melanoma; 87.2% in the test on EKVX NSCLC; 101% in the test on SN12C renal; 74.1% in the test with UO-31 renal; 92.7% in the test on TK-10 renal (10 µM); -99.2% (active) and -100% (active) with TK-10 renal (100 µM). Also, the growth was 94.4% in the test with ACHN renal; 89.7% in the test with CAKI-1 renal; 78.5% with CCRF-CEM leukemia; 88.7% with MOLT-4 leukemia; 71.6% in the test on SR leukemia; 104% in the test on RPMI-8226 leukemia. Moreover, the growth was 122% with OVCAR-5 ovarian; 92.4% with OVCAR-4 ovarian; 94.3% with SK-OV-3 ovarian; 99.5% in the test with IGROV1 ovarian; 107% with OVCAR-3 ovarian; 97.5% in the test with NCI/ADR-RES ovarian.
On to `C/C(=N\O)c1ccccn1`, for which the growth with SK-MEL-2 melanoma was 94.9%; in the test on EKVX NSCLC it was 107%; in the test on SN12C renal, 91.4%; with UO-31 renal, 88.1%; in the test on TK-10 renal (10 µM unless noted) it was 95.8%; in the test on ACHN renal, 105%. Also, the growth in the test on CAKI-1 renal is 95.3%; in the test on A498 renal, 108%; in the test on CCRF-CEM leukemia, 96.5%; with MOLT-4 leukemia, 116%; in the test on SR leukemia, 94.5%; in the test with RPMI-8226 leukemia, 102%. Further, the growth was 97.7% in the test on OVCAR-8 ovarian; 106% in the test on OVCAR-5 ovarian; 97.3% in the test with OVCAR-4 ovarian; 109% with SK-OV-3 ovarian; 110% with IGROV1 ovarian; 106% in the test on OVCAR-3 ovarian. Besides, the growth with HS 578T breast is 95.5%; in the test on NCI/ADR-RES ovarian it was 100%.
Turning to `O=[n+]1ccn([O-])c2ccccc21`, the growth is 120% in the test with SK-MEL-2 melanoma; 104% in the test on EKVX NSCLC; 97.4% in the test with SN12C renal; 88.6% in the test on UO-31 renal; 98.3% with TK-10 renal (10 µM unless noted); 104% in the test with ACHN renal. The growth with CAKI-1 renal was 96.2%; in the test with A498 renal, 81%; with CCRF-CEM leukemia, 17.7%; in the test on MOLT-4 leukemia it was 102%; with SR leukemia, 78.3%; with RPMI-8226 leukemia it was 78.9%. Besides, the growth with OVCAR-8 ovarian was 121%; with OVCAR-5 ovarian, 93.1%; in the test on OVCAR-4 ovarian, 106%; in the test with SK-OV-3 ovarian, 109%; with IGROV1 ovarian, 106%; in the test on OVCAR-3 ovarian, 101%. The results for the growth in the test with HS 578T breast and in the test with NCI/ADR-RES ovarian were 89.4% and 103%, respectively.
As for `CC1(C)CC(=O)C=C(N)C1`, the growth in the test on SK-MEL-2 melanoma is 98.4%; with EKVX NSCLC, 60.3%; with SN12C renal, 99.3%; with UO-31 renal it was 85.7%; with TK-10 renal (10 µM unless noted), 99.2%; with ACHN renal, 107%. For the same compound, the growth is 85.1% with CAKI-1 renal; 85.1% in the test on A498 renal; 124% in the test with CCRF-CEM leukemia; 59.5% with MOLT-4 leukemia; 108% in the test with SR leukemia; 178% in the test on RPMI-8226 leukemia. For the same compound, the growth in the test on OVCAR-8 ovarian was 97.1%; in the test on OVCAR-5 ovarian, 89.3%; in the test with OVCAR-4 ovarian it was 91.7%; in the test with SK-OV-3 ovarian, 145%; in the test on IGROV1 ovarian, 101%; in the test with OVCAR-3 ovarian it was 106%. The growth with HS 578T breast is 77.9%; in the test on NCI/ADR-RES ovarian, 83.4%.
In the case of `O=C(Nc1ccc([N+](=O)[O-])cc1)C(=O)Nc1ccc([N+](=O)[O-])cc1`, the growth is 97% with SK-MEL-2 melanoma; 103% in the test on EKVX NSCLC; 102% in the test on SN12C renal; 89.1% with UO-31 renal; 98.5% in the test with TK-10 renal (10 µM unless noted); 107% with ACHN renal. Besides, the growth in the test with CAKI-1 renal was 98.1%; with A498 renal, 100%; in the test on CCRF-CEM leukemia, 101%; with MOLT-4 leukemia, 101%; with SR leukemia it was 101%; in the test with RPMI-8226 leukemia it was 105%. Also, the growth in the test with OVCAR-8 ovarian was 86.4%; in the test on OVCAR-5 ovarian, 102%; in the test on OVCAR-4 ovarian, 121%; in the test on SK-OV-3 ovarian, 93.5%; in the test on IGROV1 ovarian it was 105%; with OVCAR-3 ovarian, 103%. Besides, the growth in the test with HS 578T breast is 95%; in the test on NCI/ADR-RES ovarian, 105%.
For `COc1ccc(C(=O)C(=O)c2ccccc2)cc1`, the growth was 110% in the test with SK-MEL-2 melanoma; 102% with EKVX NSCLC; 98.7% in the test on SN12C renal; 95.3% with UO-31 renal; 108% with TK-10 renal (10 µM unless noted); 101% with ACHN renal. For the same compound, the growth was 99.9% with CAKI-1 renal; 97.5% in the test with A498 renal; -54.2% (active) in the test with CCRF-CEM leukemia; 101% in the test on MOLT-4 leukemia; 95.9% in the test on SR leukemia; 103% in the test on RPMI-8226 leukemia. Moreover, the growth in the test on OVCAR-8 ovarian was 105%; in the test on OVCAR-5 ovarian it was 101%; in the test on OVCAR-4 ovarian, 100%; in the test with SK-OV-3 ovarian it was 103%; in the test with IGROV1 ovarian it was 102%; in the test with OVCAR-3 ovarian it was 108%. The growth in the test with NCI/ADR-RES ovarian was 104%.
For `NNC(=O)c1ccccc1N`, the growth is 168% in the test with SK-MEL-2 melanoma; 110% with EKVX NSCLC; 108% in the test with SN12C renal; 99.2% in the test with UO-31 renal; 129% in the test with TK-10 renal (10 µM unless noted); 111% in the test on ACHN renal. The growth was 104% with CAKI-1 renal; 140% in the test on A498 renal; -39.5% (active) with CCRF-CEM leukemia; 112% in the test with MOLT-4 leukemia; 156% with SR leukemia; 88.9% in the test with RPMI-8226 leukemia. Besides, the growth in the test with OVCAR-8 ovarian was 107%; in the test on OVCAR-5 ovarian it was 89.8%; in the test with OVCAR-4 ovarian, 106%; in the test on SK-OV-3 ovarian, 114%; in the test on IGROV1 ovarian it was 127%; with OVCAR-3 ovarian it was 124%. Also, the growth in the test on HS 578T breast was 117%; with NCI/ADR-RES ovarian, 105%.
Regarding `O=C(c1ccccc1O)N1CCCC1`, the growth with SK-MEL-2 melanoma is 92.9%; with EKVX NSCLC, 97.5%; in the test on SN12C renal, 102%; in the test on UO-31 renal, 91.9%; in the test with TK-10 renal (10 µM unless noted) it was 96.5%; in the test on ACHN renal, 94.4%. Also, the growth with CAKI-1 renal is 94.8%; with A498 renal, 91.9%; with CCRF-CEM leukemia, 100%; in the test with MOLT-4 leukemia it was 98.6%; with SR leukemia it was 99.5%; in the test on RPMI-8226 leukemia it was 94.8%. Further, the growth was 99.3% with OVCAR-8 ovarian; 98.9% in the test on OVCAR-5 ovarian; 109% with OVCAR-4 ovarian; 95.8% with SK-OV-3 ovarian; 103% in the test on IGROV1 ovarian; 110% in the test on OVCAR-3 ovarian. Further, the growth was 111% in the test with HS 578T breast and 101% in the test on NCI/ADR-RES ovarian.
